Here are results for 24 targets from the supplement of paper PMC12067093, “Discovery and optimisation of a covalent ligand for TRIM25 and its application to targeted protein ubiquitination” (Chemical Science, 2025).

Compound in this assay: CC1Cc2ccccc2N1C(=O)C1CCCN(C1)C(=O)CCl (mixture of isomers) [TRIM25 ligand 11 (diastereomer mixture)]
As to the kind of experiment: probe-labelled cysteine peptide fold change vs DMSO (competition) (log2 fold change); higher = less target engagement (more negative = stronger competition). The conditions noted are these: THP-1, incubation time: 4 h.

Targets with the largest changes are over-represented here; the source holds about 21,000 in all.
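Also: competitive chemoproteomic profiling in live THP-1 cells with an iodoacetamide desthiobiotin (IA-DTB) probe, comparing probe-labelled peptide intensities in compound-treated cells against DMSO-treated controls.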

Sequence of UniProt Q9P258 (Q9P258 whole entry, looked up): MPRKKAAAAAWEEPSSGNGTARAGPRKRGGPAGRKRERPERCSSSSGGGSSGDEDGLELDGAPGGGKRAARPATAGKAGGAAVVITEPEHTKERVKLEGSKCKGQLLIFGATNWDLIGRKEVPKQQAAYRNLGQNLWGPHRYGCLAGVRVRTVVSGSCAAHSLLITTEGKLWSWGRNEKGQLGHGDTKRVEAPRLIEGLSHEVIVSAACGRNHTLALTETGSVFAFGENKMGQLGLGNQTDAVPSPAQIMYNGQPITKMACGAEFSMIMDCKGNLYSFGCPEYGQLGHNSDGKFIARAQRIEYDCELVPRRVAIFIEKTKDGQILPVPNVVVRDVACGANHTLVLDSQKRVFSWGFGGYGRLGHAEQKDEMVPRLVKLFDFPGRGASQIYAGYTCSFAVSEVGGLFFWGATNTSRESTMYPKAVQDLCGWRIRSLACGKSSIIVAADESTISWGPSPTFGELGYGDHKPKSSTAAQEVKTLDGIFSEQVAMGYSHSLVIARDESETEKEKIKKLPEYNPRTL
Sequence of UniProt Q3YEC7 (Q3YEC7 whole entry, looked up): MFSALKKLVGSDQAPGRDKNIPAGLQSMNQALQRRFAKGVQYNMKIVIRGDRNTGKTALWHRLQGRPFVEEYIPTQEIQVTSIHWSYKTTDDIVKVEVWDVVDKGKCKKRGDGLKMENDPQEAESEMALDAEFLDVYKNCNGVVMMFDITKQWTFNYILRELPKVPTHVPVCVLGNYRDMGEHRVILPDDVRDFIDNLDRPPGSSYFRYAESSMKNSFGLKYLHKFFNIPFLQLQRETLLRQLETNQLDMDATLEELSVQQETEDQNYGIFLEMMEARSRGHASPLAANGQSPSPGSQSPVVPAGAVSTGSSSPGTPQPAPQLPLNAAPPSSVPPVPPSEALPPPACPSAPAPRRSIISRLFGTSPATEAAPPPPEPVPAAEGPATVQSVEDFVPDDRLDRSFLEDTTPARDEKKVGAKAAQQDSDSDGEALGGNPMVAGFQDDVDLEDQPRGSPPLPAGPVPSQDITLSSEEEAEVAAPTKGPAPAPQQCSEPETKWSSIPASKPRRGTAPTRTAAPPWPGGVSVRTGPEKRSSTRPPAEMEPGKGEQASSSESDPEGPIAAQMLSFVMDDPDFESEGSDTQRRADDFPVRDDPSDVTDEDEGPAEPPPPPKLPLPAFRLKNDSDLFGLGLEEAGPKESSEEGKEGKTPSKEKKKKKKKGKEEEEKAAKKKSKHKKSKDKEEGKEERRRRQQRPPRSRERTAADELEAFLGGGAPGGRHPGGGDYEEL
Sequence of UniProt P49792 (P49792 whole entry, looked up): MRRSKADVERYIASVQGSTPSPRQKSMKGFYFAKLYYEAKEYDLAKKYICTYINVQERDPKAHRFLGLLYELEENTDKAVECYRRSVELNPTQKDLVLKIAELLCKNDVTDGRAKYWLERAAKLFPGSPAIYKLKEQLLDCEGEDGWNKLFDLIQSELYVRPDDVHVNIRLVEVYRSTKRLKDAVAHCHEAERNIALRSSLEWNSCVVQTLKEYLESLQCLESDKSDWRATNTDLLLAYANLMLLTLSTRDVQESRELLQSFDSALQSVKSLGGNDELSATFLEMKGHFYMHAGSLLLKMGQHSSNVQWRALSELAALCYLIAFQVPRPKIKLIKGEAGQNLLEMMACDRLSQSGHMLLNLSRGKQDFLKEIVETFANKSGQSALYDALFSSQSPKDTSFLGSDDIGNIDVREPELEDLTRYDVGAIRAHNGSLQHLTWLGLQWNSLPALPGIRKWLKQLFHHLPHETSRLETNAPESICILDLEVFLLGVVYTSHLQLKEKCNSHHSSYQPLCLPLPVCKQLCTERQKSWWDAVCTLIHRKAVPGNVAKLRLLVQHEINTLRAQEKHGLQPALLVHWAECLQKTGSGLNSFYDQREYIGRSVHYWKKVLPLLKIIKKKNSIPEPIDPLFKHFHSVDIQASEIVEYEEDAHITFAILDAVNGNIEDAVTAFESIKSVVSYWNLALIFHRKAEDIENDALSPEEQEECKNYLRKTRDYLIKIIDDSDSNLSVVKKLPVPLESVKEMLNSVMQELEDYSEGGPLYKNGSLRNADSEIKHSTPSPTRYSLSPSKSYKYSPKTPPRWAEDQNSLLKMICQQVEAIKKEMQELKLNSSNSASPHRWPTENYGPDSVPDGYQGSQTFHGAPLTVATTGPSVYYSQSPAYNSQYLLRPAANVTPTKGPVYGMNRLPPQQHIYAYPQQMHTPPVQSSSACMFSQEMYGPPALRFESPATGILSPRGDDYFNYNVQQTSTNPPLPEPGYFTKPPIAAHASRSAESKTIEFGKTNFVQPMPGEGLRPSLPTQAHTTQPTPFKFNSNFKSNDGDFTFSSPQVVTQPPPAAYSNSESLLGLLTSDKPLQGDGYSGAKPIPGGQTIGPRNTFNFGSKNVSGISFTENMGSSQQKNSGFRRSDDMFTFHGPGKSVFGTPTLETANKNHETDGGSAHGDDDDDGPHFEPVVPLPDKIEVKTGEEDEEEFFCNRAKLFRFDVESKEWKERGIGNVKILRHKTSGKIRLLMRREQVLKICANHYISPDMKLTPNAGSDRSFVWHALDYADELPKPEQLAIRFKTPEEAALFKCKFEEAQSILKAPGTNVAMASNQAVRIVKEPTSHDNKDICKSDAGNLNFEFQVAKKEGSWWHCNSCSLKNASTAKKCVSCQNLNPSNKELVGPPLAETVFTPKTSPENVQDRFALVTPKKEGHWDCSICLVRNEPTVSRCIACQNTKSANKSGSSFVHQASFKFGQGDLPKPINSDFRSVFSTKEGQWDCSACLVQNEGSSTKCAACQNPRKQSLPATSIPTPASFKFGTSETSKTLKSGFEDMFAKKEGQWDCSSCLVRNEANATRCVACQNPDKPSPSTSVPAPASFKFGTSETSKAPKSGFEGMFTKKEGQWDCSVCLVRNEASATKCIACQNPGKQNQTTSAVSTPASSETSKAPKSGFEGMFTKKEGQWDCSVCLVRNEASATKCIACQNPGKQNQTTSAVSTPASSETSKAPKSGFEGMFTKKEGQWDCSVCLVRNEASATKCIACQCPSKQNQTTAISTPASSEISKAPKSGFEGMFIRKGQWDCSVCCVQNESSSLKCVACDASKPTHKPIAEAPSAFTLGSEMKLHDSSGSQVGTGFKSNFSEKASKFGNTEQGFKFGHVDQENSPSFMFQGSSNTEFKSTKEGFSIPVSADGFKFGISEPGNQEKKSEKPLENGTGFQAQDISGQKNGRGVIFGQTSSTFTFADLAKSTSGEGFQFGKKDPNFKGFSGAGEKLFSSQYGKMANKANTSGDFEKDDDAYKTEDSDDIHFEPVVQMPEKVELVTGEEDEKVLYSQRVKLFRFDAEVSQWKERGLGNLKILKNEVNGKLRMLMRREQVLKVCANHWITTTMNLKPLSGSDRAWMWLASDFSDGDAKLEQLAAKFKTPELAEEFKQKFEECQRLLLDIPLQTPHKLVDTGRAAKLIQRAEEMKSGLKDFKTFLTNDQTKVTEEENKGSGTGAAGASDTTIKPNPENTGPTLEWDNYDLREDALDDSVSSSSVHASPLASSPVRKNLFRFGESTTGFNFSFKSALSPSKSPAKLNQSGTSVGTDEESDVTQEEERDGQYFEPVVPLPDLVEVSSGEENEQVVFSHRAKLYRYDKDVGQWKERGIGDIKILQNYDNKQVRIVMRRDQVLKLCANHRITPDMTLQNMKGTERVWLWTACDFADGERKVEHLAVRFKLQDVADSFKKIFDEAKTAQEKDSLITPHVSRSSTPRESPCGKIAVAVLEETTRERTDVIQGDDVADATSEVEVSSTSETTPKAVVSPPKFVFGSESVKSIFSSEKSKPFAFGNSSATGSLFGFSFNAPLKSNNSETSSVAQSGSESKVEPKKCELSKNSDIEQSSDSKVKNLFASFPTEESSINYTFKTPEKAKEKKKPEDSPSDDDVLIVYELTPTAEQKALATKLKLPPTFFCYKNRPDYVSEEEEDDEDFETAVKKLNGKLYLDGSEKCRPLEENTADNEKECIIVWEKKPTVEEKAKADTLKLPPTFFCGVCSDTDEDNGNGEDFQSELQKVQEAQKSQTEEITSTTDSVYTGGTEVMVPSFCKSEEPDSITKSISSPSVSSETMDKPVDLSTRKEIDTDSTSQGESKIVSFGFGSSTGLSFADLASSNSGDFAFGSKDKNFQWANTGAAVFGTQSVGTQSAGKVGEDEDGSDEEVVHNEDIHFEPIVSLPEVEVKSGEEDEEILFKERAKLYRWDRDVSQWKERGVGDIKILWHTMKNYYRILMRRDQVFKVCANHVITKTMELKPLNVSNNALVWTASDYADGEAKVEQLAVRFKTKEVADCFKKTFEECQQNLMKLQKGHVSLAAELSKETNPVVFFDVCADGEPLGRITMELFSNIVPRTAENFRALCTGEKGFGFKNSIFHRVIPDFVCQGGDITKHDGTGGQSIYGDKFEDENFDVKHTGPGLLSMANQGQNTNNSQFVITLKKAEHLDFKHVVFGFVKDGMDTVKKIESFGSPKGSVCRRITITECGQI
Sequence of UniProt Q06323 (Q06323 whole entry, looked up): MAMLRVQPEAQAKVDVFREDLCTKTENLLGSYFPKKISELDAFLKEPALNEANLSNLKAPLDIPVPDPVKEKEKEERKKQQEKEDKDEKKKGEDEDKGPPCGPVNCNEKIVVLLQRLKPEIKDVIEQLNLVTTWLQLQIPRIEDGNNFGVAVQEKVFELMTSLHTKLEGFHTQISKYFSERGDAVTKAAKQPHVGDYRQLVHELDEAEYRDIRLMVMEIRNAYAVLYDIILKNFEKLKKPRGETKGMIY
Sequence of UniProt Q15008 (Q15008 whole entry, looked up): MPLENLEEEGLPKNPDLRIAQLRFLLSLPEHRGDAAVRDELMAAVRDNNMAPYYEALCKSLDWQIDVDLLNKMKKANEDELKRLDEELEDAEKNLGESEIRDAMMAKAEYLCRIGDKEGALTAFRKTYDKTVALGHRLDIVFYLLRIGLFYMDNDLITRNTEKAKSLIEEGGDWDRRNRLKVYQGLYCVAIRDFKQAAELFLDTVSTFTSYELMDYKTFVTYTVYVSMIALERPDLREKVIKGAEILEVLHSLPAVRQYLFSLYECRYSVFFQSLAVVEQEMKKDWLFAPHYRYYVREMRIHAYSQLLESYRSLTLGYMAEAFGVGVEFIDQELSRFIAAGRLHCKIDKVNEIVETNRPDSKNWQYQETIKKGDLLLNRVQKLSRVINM

On to “RABGEF1_Q9UJ41_359_RDLSIEEQSECAQDFYHNVAER (UniProt Q9UJ41)”, for which the “probe-labelled cysteine peptide fold change” value (10 µM) came out at 0.648 and the “probe-labelled cysteine peptide fold change” value (50 µM) is -0.0585.
As for “PSMD6_Q15008_188_VYQGLYCVAIR (UniProt Q15008)”, the “probe-labelled cysteine peptide fold change” value runs as follows: (10 µM) -0.0246; (50 µM) 0.231.
For “RABL6_Q3YEC7_172_VPTHVPVCVLGNYR (UniProt Q3YEC7)”, in that order: 0.0329 and 0.101.
For “RANBP2_P49792_3221_ITITECGQI (UniProt P49792)” the same measures were -0.127 and 0.249.
Consider “RAI1_Q7Z5J4_899_APLICTK (UniProt Q7Z5J4)”, for which the “probe-labelled cysteine peptide fold change” value (10 µM) was -0.024 and the “probe-labelled cysteine peptide fold change” value (50 µM) was -0.376.
For “RBM22_Q9NW64_74_TEVCQTCSK (UniProt Q9NW64)”, in that order: -0.0386 and -0.0803.
For “RNPEP_Q9H4A4_85_LDSHPCLEVTAAALR (UniProt Q9H4A4)” the same measures were 0.0713 and -0.0588.
For the target “RHOG_P84095_105_WHPEVCHHCPDVPILLVGTKK (UniProt P84095)”, the “probe-labelled cysteine peptide fold change” value reads like this: (10 µM) -0.292; (50 µM) -0.278.
For “RAB3GAP1_Q15042_873_FVSCLLEQPEVLVTGAGR (UniProt Q15042)”, the “probe-labelled cysteine peptide fold change” value is, setting by setting: (10 µM) 0.274; (50 µM) 0.33.
For “RABEP1_Q15276_350_IPVVCALTQEESSAQLSNEEEHLDSTR (UniProt Q15276)”, in that order: -0.0072 and -0.0899.
For “RBM4B_Q9BQ04_31_VLECDIIK<|>RBM4_Q9BWF3_31_VLECDIIK (UniProt Q9BWF3+Q9BQ04)”, in that order: -0.00323 and -0.0431.
In the case of “RASAL3_Q86YV0_447_LCGALEPALPAQAK (UniProt Q86YV0)”, the “probe-labelled cysteine peptide fold change” value was found to be 0.119 (10 µM) and 0.0549 (50 µM).
For “PTPN12_Q05209_343_SCLVEGDAK (UniProt Q05209)” the same measures were 0.155 and -0.0495.
Turning to “RGMB_Q6NW40_226_ITIIFKAHHECTDQK (UniProt Q6NW40)”, the “probe-labelled cysteine peptide fold change” value by setting is: (10 µM) -0.5; (50 µM) -0.619.
With “RANBP3_Q9H6Z4_406_VEVITGEEAESNVLQMQCK (UniProt Q9H6Z4)”, the “probe-labelled cysteine peptide fold change” value (10 µM) is 0.0311 and the “probe-labelled cysteine peptide fold change” value (50 µM) was 0.26.
Consider “RNF14_Q9UBS8_350_LTYHGVSPCK (UniProt Q9UBS8)”, for which the “probe-labelled cysteine peptide fold change” value (10 µM) is 0.114 and the “probe-labelled cysteine peptide fold change” value (50 µM) worked out at 0.116.
For “RAD21_O60216_35_AHVFECNLESSVESIISPK (UniProt O60216)” the same measures were 0.0257 and 0.111.
For “RCC2_Q9P258_280_GNLYSFGCPEYGQLGHNSDGK (UniProt Q9P258)” the same measures were 0.288 and -0.207.
For “RPL30_P62888_52_LVILANNCPALR (UniProt P62888)”, in that order: 0.0216 and 0.142.
In the case of “RAP1A_P62834_118_DTEDVPMILVGNKCDLEDERVVGK (UniProt P62834)”, the “probe-labelled cysteine peptide fold change” value is, setting by setting: (10 µM) -0.603; (50 µM) -0.364.
“RANBP3_Q9H6Z4_249_NESSNASEEEACEK (UniProt Q9H6Z4)”: the “probe-labelled cysteine peptide fold change” value (10 µM) was 0.387 and the “probe-labelled cysteine peptide fold change” value (50 µM) is -0.572.
For “PSME1_Q06323_101_KKGEDEDKGPPCGPVNCNEK (UniProt Q06323)” the same measures were -0.56 and -0.596.
For “RFC4_P35249_180_FCLICNYVSR (UniProt P35249)” the same measures were -0.16 and -0.0464.
For “RAB3GAP1_Q15042_783_HLLPCVIHAAVLK (UniProt Q15042)” the same measures were -0.107 and -0.00935.
